Measurements as given in ChEMBL document CHEMBL4513216, “Probing the Open Global Health Chemical Diversity Library for Multistage-Active Starting Points for Next-Generation Antimalarials” (ACS Infect Dis, 2020).
In all, about 69,000 compounds went through this assay and about 8,600 (12%) showed an effect of 50% or more. The sample as a whole holds a higher share of strong results than the screen did.

Each molecule was assayed on Plasmodium berghei (assay: Screen against P. berghei liver stage (PbLuc), transformed with Luciferase, at 10uM). Conditions: tested at 10 uM.
Format: functional, HepG2

| SMILES | INHIBITION [%] |
| --- | --- |
| c1cc(OCc2ccc3c(c2)OCO3)ccc1CNC1CC1 | 73.4 |
| COc1c(CNCc2cccnc2N2CCN(C)CC2)c(C)nn1C | 51.3 |
| Cn1c(=O)[nH]c(=O)n2c(CC(=O)NCc3ccccc3)cnc12 | 19.3 |
| Cn1cc(C2CCCN2C(=O)COCCOc2ccccc2)cn1 (centres undefined) | 44.1 |
| Nc1nc2c(s1)C(c1c(F)cccc1Cl)CC(=O)N2 (centres undefined) | 30 |
| CCc1cc(C)nc(N2CCN(C(C)c3nc(C)no3)CC2)n1 (centres undefined) | 53.4 |
| Cn1cnnc1C1CCCN(C(=O)c2cc(Cl)cc(Cl)c2)C1 (centres undefined) | 11.6 |
| Cc1cc(C)n(C2CN(c3nc(N)nc4c3CCCC4)C2)n1 | 34.1 |
| CN(Cc1ccccn1)C(CO)c1cccc(Br)c1 (centres undefined) | 88 |
| c1coc(-c2nc(CN3CCCC(Cn4cncn4)C3)cs2)c1 (centres undefined) | 16.8 |
| c1cc(CN2CCOC(Cn3cccn3)C2)c2c(c1)OCCO2 (centres undefined) | 25.1 |
| CC(C)c1nc(C2CCCN2C(=O)c2ccc(C#N)cn2)no1 (centres undefined) | 22.9 |
| CCOc1cc(CNC(=O)CNC(=O)CC2CCCCC2)ccn1 | 6.23 |
| CCN1CCC(CNCc2c[nH]nc2C(C)(C)C)C1 (centres undefined) | 11.4 |
| CCOC1CCN(C(=O)Nc2ccc(=O)n(C)c2)CC1 | 33 |
| COCCOCC1(CNCc2ccc(F)cc2)C[C@@H](O)[C@@H](O)C1 (some centres undefined) | -43 |
| Cn1nc(C2CCN(C(=O)Cc3cccc(F)c3)CC2)c2cccnc21 | 46.6 |
| CC(=O)N1CCCC1c1cccc(NCc2ccccc2F)n1 (centres undefined) | 64.1 |
| Cn1cc(CN2CCC[C@]3(C(=O)O)CN(c4ncccn4)C[C@@H]3C2)cn1 | -44.2 |
| Cc1cnn(CC2CCCN2Cc2nc3ccccc3c(=O)[nH]2)c1 (centres undefined) | 26.4 |
| CO[C@@H]1CO[C@@]2(CCCN(C(=O)N3CCCC3)C2)C1 | 33.1 |
| O=c1cc2c(nn1CN1CCSCC1)CCC2 | 51 |
| NC(=O)C(CNC(=O)CCc1ccsc1)Cc1ccc(F)cc1 (centres undefined) | 13.1 |
| CCS(=O)(=O)N1C[C@@H](c2ccccc2)[C@@]2(CCNC2=O)C1 | 48.4 |
| CC(C)CNC(=O)C1(Cc2ccccc2-c2ccccc2)CCNC1 (centres undefined) | 47.2 |
| COc1ccc(CCN2C(=O)O[C@@H]3CN(C4CCSCC4)C[C@@H]32)cc1 | 47.6 |

| SMILES | INHIBITION [%] |
| --- | --- |
| COC(=O)c1cc(OCC2CCC2)cc(C(=O)NC2CCC(O)CC2)c1 (centres undefined) | 7.12 |
| Cc1cnn(CC2CN(Cc3nc4ccccc4c(=O)[nH]3)CCO2)c1 (centres undefined) | 29.4 |
| Cc1cc(C)c2[nH]c(C(=O)NCCN3CCOC3=O)c(C)c2c1 | 24 |
| CC(C)(C)CC(=O)NCC(=O)Nc1ccn(CCCn2ccnc2)n1 | 23.1 |
| CC(C)(C#N)C(=O)N1CCCC(c2cc(C(F)(F)F)[nH]n2)C1 (centres undefined) | 55.5 |
| Cc1ccc(C(=O)NCCC2CCN(C)CC2)cc1N(C)S(C)(=O)=O | 42.1 |
| Cc1ccc(N2CCC3(CC2)CNC(=O)CO3)nn1 | 21.7 |
| Cc1cnc(C(=O)N2CCN3C[C@H](OCc4cccnc4)C[C@H]3C2)cn1 | 52 |
| Cc1ccc(CN2CCC3(CCC(=O)N3CC(=O)N(C)C)CC2)s1 | -29.5 |
| COc1cccc(CN2CC[C@H](c3nnc(C)o3)C2)c1 | -30 |
| COC(=O)N1CCc2ccc(NC(=O)c3cn(C)nn3)cc2C1 | -28.4 |
| CN(C)c1ncccc1C(=O)N1CCc2c(ncn2C2CC2)C1 | -10.785 |
| CN1C(=O)CC(C(=O)O)C12CCN(Cc1ccc(Cl)cc1F)CC2 (centres undefined) | 7.84 |
| Cc1cc(C(=O)N2CC[C@@H]3CO[C@@H](CN4CCCC4)[C@@H]3C2)no1 | 23.3 |
| Cc1nn(C)c(C)c1CC(=O)NCc1cccnc1OC1CCCC1 | 29.8 |
| CCN1CCCC(O)(c2nc(C)c(CCOc3ccccc3F)s2)CC1 (centres undefined) | 7.52 |
| CN1CCN(C2CCN(CCOc3ccc(F)cc3)CC2)C1=O | 25.6 |
| CCN1CCC2(CCC1=O)CN(c1ccnc(SC)n1)CCN2C (centres undefined) | 8.57 |
| Cc1nc(CN2CCN(C)C(=O)C23CCN(CC2CCCC2)CC3)cs1 | 49.4 |
| CN(C)c1cccc(C2CCCN2S(=O)(=O)c2cn(C)cn2)n1 (centres undefined) | -52.6 |
| COCCC(=O)NCCc1nc2cc(-c3ccc(OC)cc3)ncn2n1 | 23.5 |
| COCC1CN(C(=O)c2ccccn2)Cc2nccn2C1 (centres undefined) | 11.5 |
| Cc1cc(NC(=O)c2ccc(F)cc2F)n(C)n1 | 29.3 |
| CCS(=O)(=O)N1CCC2(CCCN(Cc3cc(OC)ccc3F)C2)C1 (centres undefined) | -14 |
| CCn1nc(CNC(C)(C)CO)c(-c2ccccc2)n1 | 20.9 |
| Cc1cc2n(n1)[C@@H](C(F)(F)F)C[C@@H](C1CCN(C(=O)C3CC3)CC1)N2 | -4.51 |

| SMILES | INHIBITION [%] |
| --- | --- |
| O=C(O)C1CCCN(C(=O)CCn2ccc3c(Cl)cccc32)C1 (centres undefined) | 63.1 |
| CS(=O)(=O)N1CCC(Oc2ccc(C(=O)NC3CCCC3)cc2Cl)CC1 | -14.5 |
| Cc1cn2c(n1)CCC(NC(=O)c1[nH]nc(C)c1Br)C2 (centres undefined) | 64.7 |
| CSCCC(Nc1nc(C)cc(C)n1)C(=O)NCC1CCOCC1 (centres undefined) | 25.2 |
| COCC(=O)N1CCN(C(C)c2ncc(-c3ccccc3)o2)CC1 (centres undefined) | 40.2 |
| CCc1nc(CN2CCCC(N(C)CCc3cccs3)C2)no1 (centres undefined) | 56.6 |
| CC(C)(C)C(=O)NCC(=O)NCC1CCCS1 (centres undefined) | 91.1 |
| COc1ccc(C(C(=O)O)N2CCCN(C3CCCCC3)CC2)cn1 (centres undefined) | 32.7 |
| COc1c(Br)c(CC2CC(CO)=NO2)c(OC)c2c1OCO2 (centres undefined) | 22.6 |
| Cc1cc(OCC(=O)NS(=O)(=O)c2cccnc2)ccc1Cl | 38.5 |
| COCC1COCCC12CCN(C(=O)Cc1ccc(F)cc1)CC2 (centres undefined) | 0.542 |
| Cn1cc(C[C@H]2[C@H](O)CCN2C(=O)c2ccsc2)cn1 | 60.2 |
| Cc1c(C[S+](C)[O-])cccc1NC(=O)c1cc(Cl)ccn1 (centres undefined) | -42.1 |
| CC(=O)N1CCC2(CC1)c1ncc(-c3ccccc3)n1CCN2C(C)=O | -15.3 |
| CNC(=O)c1sc2ccccc2c1C1CCN(c2cc(C)nc(C)n2)C1 (centres undefined) | 74.9 |
| O=C(NCC1CCCN(Cc2cccc3nonc23)C1)c1ccc[nH]1 (centres undefined) | 70.3 |
| Cc1cc(C2CCCN2C(=O)NCc2cccc(F)c2)on1 (centres undefined) | 23.2 |
| Cc1cnn(CC(C)NCc2cccnc2)c1 (centres undefined) | -3 |
| CC(c1nc(C2CC2)no1)N1CCN(CCc2ccncc2)CC1 (centres undefined) | -45.9 |
| CC(Cc1ccco1)NC(=O)NCc1ncnn1C (centres undefined) | 86.2 |
| CCOc1ccc(C(=O)N(C)Cc2nccn2CC(F)(F)F)cc1 | 21.7 |
| Cc1cccc(OCCNC(=O)Cn2ccc(C)cc2=O)c1 | 28.7 |
| Cc1nc(CN2CCCC(NCc3csc(C(C)(C)C)n3)C2)no1 (centres undefined) | 22.3 |
| CN1CCC(N(C)CCC(=O)N2CCC(CCc3ccccc3)CC2)C1 (centres undefined) | 74.3 |
| Cc1ccnc(N2C[C@H]3CC[C@@H](C2)N(CC2CCC2)C3=O)n1 | -4.35 |
| O=S(=O)(CCN1CCCCC1Cn1cncn1)c1ccccc1 (centres undefined) | -8.11 |

| SMILES | INHIBITION [%] |
| --- | --- |
| Cn1cccc1C(=O)N1CCC2(CCCN(CC3CCC3)C2=O)C1 (centres undefined) | 53.6 |
| O=C(CCC1CCCC1)NCCn1nc(C2CCNC2)c2nccnc21 (centres undefined) | 67.1 |
| OC(CNC1CCSCC1)c1cccc(OCc2ccccc2)c1 (centres undefined) | 44.5 |
| CCN(Cc1ccc(F)cc1Cl)C1CCS(=O)(=O)C1 (centres undefined) | 21.6 |
| CCc1nnc2n1CCN(CC(O)c1ccc3c(c1)OCCO3)C2 (centres undefined) | 22.333 |
| CCN(CCO)C(=O)c1cc(Cn2c(C)nc3ccccc32)[nH]n1 | 24.9 |
| O=C(Nc1ccc(OC2CCCC2)cc1)C1CCCN1c1nccs1 (centres undefined) | 2.625 |
| Cc1ccc2[nH]c(=O)c(CNCCCN3CCOCC3)cc2c1 | -37 |
| CCN(Cc1cccc2c1OCO2)C(=O)Nc1ccccn1 | -67.3 |
| COc1ccc(-c2nc(CN(C)Cc3nncn3C)c(C)o2)c(C)c1C | -29.1 |
| Cc1nc(CN2CC3(CCN(c4cnccn4)C3)CC2=O)cs1 (centres undefined) | 35.8 |
| CCN(Cc1ccc(C)o1)C(=O)C(C)n1ccnc1C(C)C (centres undefined) | 13 |
| COC(=O)c1cccc2nc([C@H]3CCN(Cc4ccccc4F)C3)oc12 | -61.5 |
| CCn1cc(S(=O)(=O)N2CCCC3(CC=CNC3=O)C2)cn1 (centres undefined) | 28.5 |
| Cc1noc(C)c1CNC1CCN(c2ccccc2OC(F)F)C1 (centres undefined) | 67.4 |
| CCN(C)S(=O)(=O)N1C[C@H]2CC[C@@H](C1)N(Cc1cscn1)C2=O | -23.7 |
| O=C(NCCC(O)c1ccoc1)Nc1cccs1 (centres undefined) | 13.8 |
| COCCN(C)C[C@@H]1CN(c2nc(C)cc(C)n2)C[C@@H]1CO | 32.2 |
| Clc1ccc2[nH]c3c(c2c1)CCCC3c1nn[nH]n1 (centres undefined) | 30.2 |
| CCCC(=O)N(CC)C(c1cccnc1)c1ccc2c(c1)CCO2 (centres undefined) | 29.4 |
| Cc1occc1C(=O)N1CC[C@H]2C[C@@H](c3nnc(C4CC4)o3)O[C@@H]2C1 | 68.4 |
| CNC(=O)N1CCC2(CC1)CC[C@@]1(C(=O)NC)CN(S(C)(=O)=O)C[C@@H]21 | 12.5 |
| CN(C)CC(C)(C)Cn1cnc(-c2ccccc2)c1-c1ncc[nH]1 | 18.8 |
| CCC(C)(NCC(=O)Nc1nc(C)cs1)c1nc(C)cs1 (centres undefined) | 12.2 |
| O=C(Cc1cccc(F)c1)NC1CCCc2cn[nH]c21 (centres undefined) | 18.7 |
| CCc1nc(C2CCCN2Cc2nccn2Cc2ccccc2)no1 (centres undefined) | 32 |
